PubChem BioAssay (Tox21)
Results filed as inconclusive are left out. Entries that show only a call come without a potency. Calls of active or inactive are those of the source. The call rests on the fitted dose curve; in most records, active means well fitted activation curve with a large enough effect in the repeat runs; inconclusive means weak or mixed curves; inactive means flat fitted curve, though single readings scatter.

Experiment: A CellTox Green Cytotoxicity Assay to monitor cytotoxicity in HEK293 cells - 16 hour (AID 1224888); further: nearly all actives have a fitted effect of over 35% in size
Conditions: CellTox Green fluorescence; series mostly up to 76.8 µM
Text: National Center for Advancing Translational Sciences [NCATS]
NIH Chemical Genomics Center [NCGC]
U.S. Environmental Protection Agency [EPA]
National Institutes of Environmental Health Sciences [NIEHS]
National Toxicology Program [NTP]
Cell-based models are critical for drug discovery. Determining the natural cytotoxic effects resulting from test compounds is an essential research activity. A CellTox Green Cytotoxicity Assay to monitor cytotoxicity in real time of continues cell culture during 40 hours of the compound treatment was used to screen Tox21 10K library compounds in Hek293 cells. CellTox Green Cytotoxicity Assay is a nonlytic, homogeneous, biofluorescent method to measure cytotoxicity in cell culture after experimental manipulation. The assay system uses a proprietary asymmetric cyanine dye that is excluded from viable cells but preferentially stains the dead cell's DNA. […] Viable cells produce no appreciable increases in fluorescence. Therefore, the fluorescence signal produced by the binding interaction with dead cell DNA is proportional to cytotoxicity.
The mixture of Hek293 cell suspension and reagents were dispensed at 600cells/6 ul/well in 1536-well tissue culture treated black solid bottom plates using a Multidrop dispenser. After the assay plates were incubated at a 37 C/5% CO2 incubator for 5 hours, 23 nL of compounds dissolved in DMSO, positive and negative controls was transferred to the assay plate by a pintool work station. The plates were incubated at 37 C for 40 hours. The fluorescence intensity were measured at 0h, 8h, 16h, 24h, 32h and 40h time points using ViewLux plate reader during compound treatment.
For `Cc1c(C)c2c(c(C)c1OC(=O)CCC(=O)OCCO)CC[C@@](C)(CCC[C@H](C)CCC[C@H](C)CCCC(C)C)O2`, the Potency was “inactive”. For `Cc1cscn1`, the Potency was “inactive”. In the case of `CCCCOc1ccc(OCCCN2CCOCC2)cc1`, the Potency is reported as “inactive”. With `O=C(OC(=O)c1ccccc1)c1ccccc1` the Potency was “inactive”. With `CC1=C(Br)C(=O)C(Br)=C/C1=C(/c1ccccc1S(=O)(=O)O)c1cc(Br)c(O)c(Br)c1C` the Potency was “inactive”. For `CCC(OCCCOC)OC(C)=O` (stereo not given), the Potency was “inactive”. With `C[C@@H](CN(C)C)CN1c2ccccc2Sc2ccccc21` the Potency was “inactive”. With `CC(=O)c1cc2ccccc2s1` the Potency was “inactive”. In the case of `CC(=O)OCCN(CCOC(C)=O)c1ccc(N=Nc2ccc([N+](=O)[O-])cc2C#N)cc1`, the Potency is reported as “inactive”. In the case of `COc1ncnc(NS(=O)(=O)c2ccc(N)cc2)c1OC`, the Potency is reported as “inactive”. For `OC1(c2ccccc2)CCNCC1`, the Potency was “inactive”. In the case of `CCCCCC[C@@H](O)C/C=C\CCCCCCCC(=O)OCC(O)CO` (stereo not given in full), the Potency is reported as “inactive”. For `C1COC1`, the Potency was “inactive”. In the case of `C[C@@]12CCC[C@H]1[C@@H]1CC[C@H]3C[C@@H](O)CC[C@]3(C)[C@H]1CC2`, the Potency is reported as “inactive”. For `CCOC(=O)OC(C)OC(=O)[C@@H]1N2C(=O)[C@@H](NC(=O)[C@H](N)c3ccccc3)[C@H]2SC1(C)C` (stereo not given in full), the Potency was “inactive”. With `CC1(C)[C@H](C(=O)O)N2C(=O)C[C@H]2S1(=O)=O` the Potency was “inactive”. In the case of `C=C1c2cccc(O)c2C(O)=C2C(=O)[C@]3(O)C(O)=C(C(N)=O)C(=O)[C@@H](N(C)C)[C@@H]3[C@@H](O)[C@H]12`, the Potency is reported as “inactive”. With `CC1CC(C)C(=O)C1=O` (stereo not given) the Potency was “inactive”. For `CCOc1cccc(-n2cc(C(=O)N3CCN(c4cc(C(=O)O)c5ccccc5c4)CC3)nc2-c2ccc(C)cc2)c1`, the Potency was “inactive”. With `C=C1C[C@@]23CC[C@H]4[C@@](C)(CCC[C@@]4(C)C(=O)O[C@@H]4O[C@H](CO)[C@@H](O)[C@H](O)[C@H]4O)[C@@H]2CC[C@]1(O[C@@H]1O[C@H](CO)[C@@H](O)[C@H](O[C@@H]2O[C@H](CO)[C@@H](O)[C@H](O)[C@H]2O)[C@H]1O[C@@H]1O[C@H](CO)[C@@H](O)[C@H](O)[C@H]1O)C3` the Potency was “inactive”. For `CC(C)=CCC/C(C)=C/CC/C(C)=C/CCC(=O)OC/C=C(\C)CCC=C(C)C`, the Potency was “inactive”. For `CC(C)Nc1cccnc1N1CCN(C(=O)c2cc3cc(NS(C)(=O)=O)ccc3[nH]2)CC1`, the Potency was “inactive”. With `CNC(=O)c1cnn(-c2nc(N)c3ncn([C@@H]4O[C@H](CO)[C@@H](O)[C@H]4O)c3n2)c1` the Potency was “inactive”. With `CO[C@]1(NC(=O)CSC(F)F)C(=O)N2C(C(=O)O)=C(CSc3nnnn3CCO)CO[C@H]21` the Potency was “inactive”. With `CCC1CO1` (stereo not given) the Potency was “inactive”. With `Nc1ncnc2c1ncn2[C@H]1CC[C@@H](CO)O1` the Potency was “inactive”. For `COc1cc(N)c(Cl)cc1C(=O)NC1CCN(CCCOc2ccc(F)cc2)CC1OC` (stereo not given), the Potency was “inactive”. In the case of `Cc1ccccc1S`, the Potency is reported as “inactive”. In the case of `O=C(Nc1cccc2c(=O)cc(-c3nn[nH]n3)oc12)c1ccc(OCCCCc2ccccc2)cc1`, the Potency is reported as “inactive”. In the case of `CC(C)=CCC/C(C)=C/CC/C(C)=C/C(=O)OCC(=O)[C@@]1(O)CC[C@H]2[C@@H]3CCC4=CC(=O)C=C[C@]4(C)[C@H]3[C@@H](O)C[C@@]21C`, the Potency is reported as “inactive”. In the case of `Cc1ccco1`, the Potency is reported as “inactive”. With `Nc1nc2ccc([N+](=O)[O-])cc2s1` the Potency was “inactive”. With `CCOC(C)=O` the Potency was “inactive”. With `Cc1cccc(N(C)C(=S)Oc2ccc3c(c2)CCC3)c1` the Potency was “inactive”. For `COc1ccccc1N1CCN(CC(O)COc2cccc3ccccc23)CC1` (stereo not given), the Potency was “inactive”. In the case of `CC(=O)OCC[N+](C)(C)C`, the Potency is reported as “inactive”. With `C=C1CCC2CC1C2(C)C` (stereo not given) the Potency was “inactive”. With `CCOC(=O)c1ccc(OCCN2C[C@H](O)[C@@H](O)[C@H](O)[C@H]2CO)cc1` the Potency was “inactive”. For `CC(C)C(O)(c1ccc(OC(F)(F)F)cc1)c1cncnc1` (stereo not given), the Potency was “inactive”. For `CN1C(=O)c2ccccc2C1=O`, the Potency was “inactive”.
